Laboratory results published in ChEMBL document CHEMBL1201862, “PubChem BioAssay data set” (2004).
“And” between values parts separate entries of the source, which are not always exact repeats. Equal entries are not always repeated. These assays gave more results; the selection is not random. For part of these data: Measured potencies and affinities stand elsewhere. The source made the active and inactive calls. Unless noted, no cut-off for these calls is given here.

How the values were obtained:
[1] = small-molecule DNA binding by polarization – biochemical, fluorescence polarization, cherry-pick, counter-screen for EWS/Fli inhibitor project, dose response (AID 720586)
[2] = target: T1, DNA polymerase eta (Homo sapiens) (UniProt Q9Y253); assay: qHTS for Inhibitors of Polymerase Eta: Confirmatory Assay for Cherry-picked Compounds.; assay type: functional
T1 sequence (whole entry): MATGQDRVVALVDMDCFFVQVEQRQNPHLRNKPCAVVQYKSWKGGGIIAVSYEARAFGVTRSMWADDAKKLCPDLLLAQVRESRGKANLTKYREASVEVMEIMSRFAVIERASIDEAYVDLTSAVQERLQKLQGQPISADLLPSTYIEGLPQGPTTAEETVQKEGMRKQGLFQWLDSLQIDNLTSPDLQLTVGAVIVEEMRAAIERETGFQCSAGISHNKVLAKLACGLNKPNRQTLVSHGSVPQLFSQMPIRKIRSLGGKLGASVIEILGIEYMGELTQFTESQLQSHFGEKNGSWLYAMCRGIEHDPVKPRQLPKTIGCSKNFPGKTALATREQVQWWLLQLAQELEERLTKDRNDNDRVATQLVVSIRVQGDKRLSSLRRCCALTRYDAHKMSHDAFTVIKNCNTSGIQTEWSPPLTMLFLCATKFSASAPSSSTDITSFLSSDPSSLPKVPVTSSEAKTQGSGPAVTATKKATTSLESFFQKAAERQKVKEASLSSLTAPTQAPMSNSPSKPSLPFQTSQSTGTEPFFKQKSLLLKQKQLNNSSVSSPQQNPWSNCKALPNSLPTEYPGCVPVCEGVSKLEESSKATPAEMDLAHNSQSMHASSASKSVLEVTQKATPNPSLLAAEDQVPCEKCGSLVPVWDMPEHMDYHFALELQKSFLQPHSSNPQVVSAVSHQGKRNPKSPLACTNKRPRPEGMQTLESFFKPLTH

[3] = target: T2, DNA polymerase kappa (Homo sapiens) (UniProt Q9UBT6)
T2 sequence (whole entry): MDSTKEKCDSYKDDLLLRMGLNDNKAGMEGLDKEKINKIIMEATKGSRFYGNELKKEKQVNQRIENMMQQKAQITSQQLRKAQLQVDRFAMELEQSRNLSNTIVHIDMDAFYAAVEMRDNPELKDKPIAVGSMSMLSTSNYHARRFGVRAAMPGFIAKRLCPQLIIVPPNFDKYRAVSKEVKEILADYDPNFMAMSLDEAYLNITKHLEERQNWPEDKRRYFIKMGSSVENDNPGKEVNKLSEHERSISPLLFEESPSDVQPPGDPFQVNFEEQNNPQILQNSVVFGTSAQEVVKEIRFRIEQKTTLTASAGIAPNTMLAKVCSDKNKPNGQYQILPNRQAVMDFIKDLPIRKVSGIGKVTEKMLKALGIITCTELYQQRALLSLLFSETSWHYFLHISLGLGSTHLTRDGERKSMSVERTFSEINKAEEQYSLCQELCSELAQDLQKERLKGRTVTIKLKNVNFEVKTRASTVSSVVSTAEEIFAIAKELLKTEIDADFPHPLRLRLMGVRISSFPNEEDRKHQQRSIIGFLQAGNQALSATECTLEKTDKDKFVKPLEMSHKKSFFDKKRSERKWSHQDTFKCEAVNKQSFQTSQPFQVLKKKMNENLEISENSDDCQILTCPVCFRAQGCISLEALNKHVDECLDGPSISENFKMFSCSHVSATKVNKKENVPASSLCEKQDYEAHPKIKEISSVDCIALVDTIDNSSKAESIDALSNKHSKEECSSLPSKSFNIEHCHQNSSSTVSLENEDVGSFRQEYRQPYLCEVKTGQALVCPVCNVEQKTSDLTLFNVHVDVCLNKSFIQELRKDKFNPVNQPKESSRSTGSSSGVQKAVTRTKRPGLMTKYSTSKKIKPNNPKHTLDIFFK

[4] = target: Nuclear factor erythroid 2-related factor 2 (Homo sapiens) (UniProt Q16236)
Nuclear factor erythroid 2-related factor 2 (Homo sapiens), sequence (Q16236 whole entry): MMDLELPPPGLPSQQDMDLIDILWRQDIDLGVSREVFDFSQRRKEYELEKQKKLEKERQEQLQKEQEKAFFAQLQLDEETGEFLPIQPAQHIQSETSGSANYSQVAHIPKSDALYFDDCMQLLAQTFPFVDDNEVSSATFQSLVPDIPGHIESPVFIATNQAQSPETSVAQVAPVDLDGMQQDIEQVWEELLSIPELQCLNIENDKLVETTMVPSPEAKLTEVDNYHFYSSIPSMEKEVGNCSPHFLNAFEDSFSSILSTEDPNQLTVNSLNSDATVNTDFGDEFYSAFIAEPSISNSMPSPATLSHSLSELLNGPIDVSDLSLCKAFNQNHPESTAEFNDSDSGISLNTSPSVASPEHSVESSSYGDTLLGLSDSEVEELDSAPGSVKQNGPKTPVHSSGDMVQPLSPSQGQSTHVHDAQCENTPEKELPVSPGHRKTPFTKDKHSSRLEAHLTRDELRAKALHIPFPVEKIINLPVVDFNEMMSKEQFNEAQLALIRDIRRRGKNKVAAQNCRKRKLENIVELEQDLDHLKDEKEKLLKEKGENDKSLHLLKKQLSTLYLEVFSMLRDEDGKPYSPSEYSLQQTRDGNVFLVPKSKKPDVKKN

[5] = target: Pyruvate kinase PKM (Homo sapiens) (UniProt P14618); assay: qHTS Assay for Activators of Human Muscle Pyruvate Kinase.; assay type: functional
Pyruvate kinase PKM (Homo sapiens), sequence (P14618 2-531 limits assumed): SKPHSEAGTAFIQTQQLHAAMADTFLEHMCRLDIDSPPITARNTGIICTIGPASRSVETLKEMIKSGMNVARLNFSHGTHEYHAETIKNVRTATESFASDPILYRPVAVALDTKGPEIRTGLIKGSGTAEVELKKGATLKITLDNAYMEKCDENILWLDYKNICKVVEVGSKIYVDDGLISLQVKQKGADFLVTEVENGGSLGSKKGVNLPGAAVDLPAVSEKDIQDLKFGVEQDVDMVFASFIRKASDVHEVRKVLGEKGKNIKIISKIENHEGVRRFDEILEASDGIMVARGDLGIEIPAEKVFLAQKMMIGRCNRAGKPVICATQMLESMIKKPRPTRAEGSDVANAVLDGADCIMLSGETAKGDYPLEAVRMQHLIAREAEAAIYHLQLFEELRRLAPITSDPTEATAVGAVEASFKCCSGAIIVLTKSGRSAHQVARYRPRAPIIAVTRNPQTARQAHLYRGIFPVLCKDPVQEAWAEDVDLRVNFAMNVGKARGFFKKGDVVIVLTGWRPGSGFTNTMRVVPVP

[6] = target: ATPase family AAA domain-containing protein 5 (Homo sapiens) (UniProt Q96QE3); assay: qHTS screen for small molecules that inhibit ELG1-dependent DNA repair in human embryonic kidney (HEK293T) cells expressing luciferase-tagged ELG1: Hit Confirmation using MMS Stimulated ELG1.; assay type: functional
ATPase family AAA domain-containing protein 5 (Homo sapiens), sequence (Q96QE3 whole entry, the tested form may be a part): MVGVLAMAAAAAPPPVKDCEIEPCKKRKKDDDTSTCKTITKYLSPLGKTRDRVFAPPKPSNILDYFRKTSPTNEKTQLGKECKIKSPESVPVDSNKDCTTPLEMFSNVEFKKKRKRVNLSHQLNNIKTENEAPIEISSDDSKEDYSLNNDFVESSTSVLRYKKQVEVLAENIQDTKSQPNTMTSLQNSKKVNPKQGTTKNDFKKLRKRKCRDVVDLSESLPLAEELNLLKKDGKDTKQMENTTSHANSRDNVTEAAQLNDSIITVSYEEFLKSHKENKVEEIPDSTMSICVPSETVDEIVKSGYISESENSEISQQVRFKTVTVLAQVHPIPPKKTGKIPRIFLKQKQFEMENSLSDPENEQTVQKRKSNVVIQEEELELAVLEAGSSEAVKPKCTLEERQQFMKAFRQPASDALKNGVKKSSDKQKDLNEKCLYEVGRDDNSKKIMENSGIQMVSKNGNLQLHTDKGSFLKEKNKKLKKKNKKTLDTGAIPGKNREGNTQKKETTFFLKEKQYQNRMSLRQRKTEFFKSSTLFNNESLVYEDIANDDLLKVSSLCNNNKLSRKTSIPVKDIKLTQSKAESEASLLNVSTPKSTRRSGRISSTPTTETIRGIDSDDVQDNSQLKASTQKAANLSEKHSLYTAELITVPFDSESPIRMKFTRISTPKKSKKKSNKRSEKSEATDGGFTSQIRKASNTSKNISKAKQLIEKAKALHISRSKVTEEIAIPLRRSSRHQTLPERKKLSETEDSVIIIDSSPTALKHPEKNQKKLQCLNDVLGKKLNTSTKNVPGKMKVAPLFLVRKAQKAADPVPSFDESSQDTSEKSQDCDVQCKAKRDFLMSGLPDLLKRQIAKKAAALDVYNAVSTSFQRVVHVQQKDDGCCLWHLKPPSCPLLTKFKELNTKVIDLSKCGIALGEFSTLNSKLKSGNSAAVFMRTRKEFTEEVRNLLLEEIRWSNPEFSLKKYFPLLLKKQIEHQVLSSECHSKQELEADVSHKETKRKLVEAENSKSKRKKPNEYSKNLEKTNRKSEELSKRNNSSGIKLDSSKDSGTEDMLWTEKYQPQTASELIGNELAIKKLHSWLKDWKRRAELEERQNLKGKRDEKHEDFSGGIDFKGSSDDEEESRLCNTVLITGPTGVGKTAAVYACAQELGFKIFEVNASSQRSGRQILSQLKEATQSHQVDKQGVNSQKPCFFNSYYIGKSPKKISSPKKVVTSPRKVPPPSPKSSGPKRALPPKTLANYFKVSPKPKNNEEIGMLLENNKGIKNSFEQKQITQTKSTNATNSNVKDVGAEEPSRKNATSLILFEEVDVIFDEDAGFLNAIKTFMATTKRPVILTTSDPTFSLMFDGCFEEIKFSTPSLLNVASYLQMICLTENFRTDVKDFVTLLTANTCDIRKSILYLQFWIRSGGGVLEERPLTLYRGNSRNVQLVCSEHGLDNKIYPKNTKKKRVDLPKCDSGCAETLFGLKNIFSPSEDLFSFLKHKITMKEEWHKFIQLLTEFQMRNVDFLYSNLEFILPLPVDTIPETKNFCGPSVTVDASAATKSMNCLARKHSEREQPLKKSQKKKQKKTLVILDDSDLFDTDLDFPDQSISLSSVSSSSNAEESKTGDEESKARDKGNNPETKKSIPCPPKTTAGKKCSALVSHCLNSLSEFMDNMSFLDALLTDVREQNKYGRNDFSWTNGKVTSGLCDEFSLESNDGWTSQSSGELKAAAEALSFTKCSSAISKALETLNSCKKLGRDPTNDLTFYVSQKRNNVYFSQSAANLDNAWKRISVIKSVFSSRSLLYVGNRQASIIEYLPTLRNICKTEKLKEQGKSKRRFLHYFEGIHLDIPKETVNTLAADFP

[7] = target: Hypoxia-inducible factor 1-alpha (Homo sapiens) (UniProt Q16665); assay: qHTS Assay for Identification of Small Molecule Agonists for Hypoxia Response Element Signaling Pathway. [Related pubchem assays: 915 ]; assay type: functional
Hypoxia-inducible factor 1-alpha (Homo sapiens), sequence (Q16665 whole entry, looked up): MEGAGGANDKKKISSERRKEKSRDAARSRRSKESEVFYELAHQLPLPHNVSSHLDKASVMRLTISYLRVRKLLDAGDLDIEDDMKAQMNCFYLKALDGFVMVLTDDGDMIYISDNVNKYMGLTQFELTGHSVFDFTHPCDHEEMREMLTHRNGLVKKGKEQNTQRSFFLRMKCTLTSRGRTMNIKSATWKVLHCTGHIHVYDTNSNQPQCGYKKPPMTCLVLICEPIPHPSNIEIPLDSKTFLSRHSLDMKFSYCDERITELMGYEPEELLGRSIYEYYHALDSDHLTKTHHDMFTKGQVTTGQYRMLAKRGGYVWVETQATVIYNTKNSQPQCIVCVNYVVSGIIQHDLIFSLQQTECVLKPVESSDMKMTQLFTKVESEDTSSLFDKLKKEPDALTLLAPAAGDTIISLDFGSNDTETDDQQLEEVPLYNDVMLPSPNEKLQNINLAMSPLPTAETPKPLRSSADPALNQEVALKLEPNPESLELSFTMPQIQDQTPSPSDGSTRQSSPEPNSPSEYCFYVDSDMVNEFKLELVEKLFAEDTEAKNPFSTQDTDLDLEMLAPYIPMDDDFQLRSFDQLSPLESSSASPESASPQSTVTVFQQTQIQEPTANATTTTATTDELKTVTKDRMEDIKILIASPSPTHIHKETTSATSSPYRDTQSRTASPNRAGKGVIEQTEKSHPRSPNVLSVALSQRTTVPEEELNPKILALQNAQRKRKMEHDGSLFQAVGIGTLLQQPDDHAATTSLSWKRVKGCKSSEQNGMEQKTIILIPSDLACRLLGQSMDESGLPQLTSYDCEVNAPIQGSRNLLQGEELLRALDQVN

[8] = target: T3, M-phase phosphoprotein 8 (Homo sapiens) (UniProt Q99549)
T3 sequence (whole entry): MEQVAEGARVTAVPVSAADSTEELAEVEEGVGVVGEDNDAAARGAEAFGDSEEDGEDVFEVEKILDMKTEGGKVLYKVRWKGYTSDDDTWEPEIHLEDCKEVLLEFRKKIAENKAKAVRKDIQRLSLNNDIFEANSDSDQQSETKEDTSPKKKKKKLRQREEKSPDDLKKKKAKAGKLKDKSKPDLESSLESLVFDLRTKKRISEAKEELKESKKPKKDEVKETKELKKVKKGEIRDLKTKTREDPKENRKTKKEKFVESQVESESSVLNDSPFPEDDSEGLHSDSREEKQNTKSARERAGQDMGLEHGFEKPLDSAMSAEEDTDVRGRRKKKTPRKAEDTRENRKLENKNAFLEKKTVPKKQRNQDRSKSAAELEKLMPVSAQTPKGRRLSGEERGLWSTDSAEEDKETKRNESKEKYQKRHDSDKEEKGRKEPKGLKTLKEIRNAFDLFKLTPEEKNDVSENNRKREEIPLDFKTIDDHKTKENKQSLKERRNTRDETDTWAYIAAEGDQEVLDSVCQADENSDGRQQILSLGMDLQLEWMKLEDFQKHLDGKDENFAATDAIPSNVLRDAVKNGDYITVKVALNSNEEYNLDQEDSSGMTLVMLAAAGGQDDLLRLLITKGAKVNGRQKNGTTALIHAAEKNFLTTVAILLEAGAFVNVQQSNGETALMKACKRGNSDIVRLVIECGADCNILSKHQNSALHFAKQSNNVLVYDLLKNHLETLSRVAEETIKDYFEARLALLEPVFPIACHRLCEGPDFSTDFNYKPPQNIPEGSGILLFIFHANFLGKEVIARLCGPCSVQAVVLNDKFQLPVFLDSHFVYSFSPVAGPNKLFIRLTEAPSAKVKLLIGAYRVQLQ

Molecule: COc1ccc(C2=Nn3c(nnc3-c3ccccc3F)SC2)cc1OC1CCOC1 (configuration not stated)
- AbsAC35 [1]: 137 µM (active)

Molecule: CC(C)(O)c1ccccc1CC[C@@H](SCC1(CC(=O)O)CC1)c1cccc(/C=C/c2ccc3ccc(Cl)cc3n2)c1
- Potency [2]: 213 µM (active)

Molecule: Cc1cc(C)c(NC(=O)Cn2c(=O)n(Cc3ccc(C(=O)NCc4ccco4)cc3)c(=O)c3sccc32)c(C)c1
- Potency [3]: 299 µM (active)

Molecule: CC(=O)OCc1ccccc1
- Potency [4]: 30.6 µM (active)

Molecule: CISPLATIN, CHEMBL11359
- GI50 (P388/ADR): 0.561 µM
- GI50 (SN12K1): 4.06 µM
- GI50 (P388): 0.248 µM

Molecule: N[C@H](CCC(=O)O)C(=O)O
- Potency [5]: inactive

Molecule: O=C(O)c1cc(/N=N/c2ccc(S(=O)(=O)Nc3ccccn3)cc2)ccc1O
- Potency [6]: inactive

Molecule: Nc1nc2cc3c(cc2cc1C(=O)NCCc1c[nH]c2ccccc12)OCO3
- AbsAC35 [1]: 251 µM (active)

Molecule: O=C(O)Cc1ccccc1Nc1c(Cl)cccc1Cl
- Potency [7]: 6.31 µM (active) and 25.1 µM (active)
- Potency [8]: inactive
